# Records with an inconclusive call do not appear. Entries that show only a call come without a potency. Unmarked numbers belong to inactive results. Active and inactive are the calls of the source. Unless noted, calls come from the whole dose curve; as a rule, active = well fitted curve in the direction sought with a large enough effect in the repeat runs; inconclusive = weak or mixed curves; inactive = no such curve, though single readings can be large; an effect the other way counts as inactive or inconclusive.
# Columns and labels:
# [1] = qHTS assay to identify aromatase inhibitors - cell viability counter screen (AID 743084);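 note: cells stimulated with testosterone during compound exposure; nearly all actives have a fitted effect of over 55% in size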
# [2] = target: Aryl hydrocarbon receptor (Homo sapiens) (UniProt P35869); assay: qHTS assay to identify small molecule that activate the aryl hydrocarbon receptor (AhR) signaling pathway (AID 743085); note: nearly all actives have a fitted effect of over 15% in size; note: potency is the fitted concentration of half-maximal effect;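 for activation: HG2L7.5c1 human HepG2 liver cells with stably integrated DRE-driven firefly reporter; series mostly up to about 70 µM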
# In short: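 Reporter assay in engineered HepG2 line HG2L7.5c1, whose plasmid carries twenty dioxin responsive elements upstream of firefly luciferase. Treatment lasted 24 h at 37C; ONE-Glo luminescence gauged induction.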
# [3] = qHTS assay to identify small molecule that activate the aryl hydrocarbon receptor (AhR) signaling pathway - cell viability counter screen (AID 743086);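 note: HepG2 liver cells carrying the AhR DRE luciferase reporter; series mostly up to about 70 µM; nearly all actives have a fitted effect of over 45% in size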
# In short: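 HepG2-AhR-luc (HG2L7.5c1) cells, 4000/well, were preincubated 5 h at 37C, exposed to compound in qHTS format for 24 hr at 37C, then given CellTiter-Fluor for 30 min; viability was read as fluorescence in the reporter wells.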
# [4] = target: Peroxisome proliferator-activated receptor gamma (Homo sapiens) (UniProt P37231); assay: qHTS assay to identify small molecule agonists of the peroxisome proliferator-activated receptor gamma (PPARg) signaling pathway (AID 743094; active = well fitted activation curve with a large enough effect in the signal ratio in the repeat runs, not every such curve was filed as active; the % refers to the signal ratio)
# In short: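 Cells from the PPARg UAS-bla HEK293H line are plated and incubated 5 h at 37C. Compounds in DMSO are pinned in and left 17 h at 37C. LiveBLAzer B/G substrate is then added for 1 h at room temperature before fluorescence is measured.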
# [5] = target: Peroxisome proliferator-activated receptor gamma (Homo sapiens) (UniProt P37231); assay: qHTS assay to identify small molecule antagonists of the peroxisome proliferator-activated receptor gamma (PPARg) signaling pathway (AID 743191; calls by dose curve; note: series mostly up to about 63 µM; nearly all actives have a fitted effect of over 30% in size)
# In short: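 GeneBLAzer PPARg UAS-bla HEK293H cells carrying a UAS-driven beta-lactamase reporter were plated at 3000 cells/well, preincubated 5 h at 37C, then given compound for 17 h at 37C; LiveBLAzer B/G FRET substrate was read after 1 h at room temperature.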
# [6] = qHTS assay to identify small molecule antagonists of the peroxisome proliferator-activated receptor gamma (PPARg) signaling pathway - cell viability counter screen (AID 743194); note: nearly all actives have a fitted effect of over 55% in size
# In short: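 PPARg-UAS-bla HEK293H cells were plated, rested 5 h at 37 C, then treated with compounds plus rosiglitazone (50 nM final) for 17 h at 37 C; viability was then read by CellTiter-Glo luminescence after 30 min at room temperature.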
# [7] = qHTS assay for small molecule agonists of the antioxidant response element (ARE) signaling pathway - cell viability counter screen (AID 743203; calls by dose curve; note: nearly all actives have a fitted effect of over 55% in size)
# In short: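 Cytotoxicity was tested in parallel with the ARE reporter screen. ARE-bla HepG2 cells were exposed to compounds for 16 hrs, and viability was taken from CellTiter-Glo luminescence.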
# [8] = qHTS assay for small molecule activators of the heat shock response signaling pathway - cell viability counter screen (AID 743209); note: nearly all actives have a fitted effect of over 50% in size
# In short: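 Cytotoxicity counter screen run in parallel with the HSE beta-lactamase reporter, using the same wells. HeLa HSE-bla cells received compound for 5 h at 37 C; ATP-based CellTiter-Glo luminescence was measured after 30 min at room temperature.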
# [9] = qHTS assay for small molecule activators of the heat shock response signaling pathway (AID 743210; active = well fitted activation curve with a large enough effect in the signal ratio in the repeat runs, with a control signal flat, not every such curve was filed as active; the % refers to the signal ratio; note: series mostly up to about 63 µM)
# In short: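 Heat shock element–beta-lactamase HeLa reporter cells; qHTS with compounds for 5 h at 37 C; detection by FRET substrate fluorescence after 2.5 h at RT.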
# [10] = qHTS assay to identify small molecule agonists of the peroxisome proliferator-activated receptor delta (PPARd) signaling pathway - cell viability counter screen (AID 743211); note: nearly all actives have a fitted effect of over 55% in size
# In short: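 Multiplexed format: after the 2 h room-temperature LiveBLAzer B/G FRET step, CellTiter-Glo was added to the same wells. Luminescence after 30 min gave cell viability; compound exposure was 17 h at 37C.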
# [11] = qHTS assay to identify small molecule antagonists of the peroxisome proliferator-activated receptor delta (PPARd) signaling pathway - cell viability counter screen (AID 743213); note: nearly all actives have a fitted effect of over 50% in size
# In short: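 Cytotoxicity counter screen: CellTiter-Glo luminescence read 30 min after addition, in the same wells as the reporter assay. There, PPARd UAS-bla HEK293H cells (3000/well) were treated 17 h at 37 C with compound and 300 nM L165041.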
# [12] = qHTS assay to identify small molecule agonists of the farnesoid-X-receptor (FXR) signaling pathway - cell viability counter screen (AID 743218); note: nearly all actives have a fitted effect of over 45% in size
# In short: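 Cells were seeded, left 5 h at 37 C and 5% CO2, then dosed with compound in DMSO for 16 h. After the beta-lactamase FRET read, CellTiter-Glo was added and luminescence measured 30 min later.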
# [13] = qHTS assay to identify small molecule antagonists of the farnesoid-X-receptor (FXR) signaling pathway - cell viability counter screen (AID 743221; active = well fitted cell-killing curve with a large enough effect in the repeat runs, not every such curve was filed as active; note: nearly all actives have a fitted effect of over 50% in size)
# In short: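 CellTiter-Glo, 30 min RT, luminescence; same wells as the LiveBLAzer FRET read. Cells: FXR-UAS-bla HEK 293T. Treatment: compound with chenodeoxycholic acid 50 uM final, 16 h at 37 C.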
# [14] = target: Vitamin D3 receptor (Homo sapiens) (UniProt P11473); assay: qHTS assay to identify small molecule agonists of the vitamin D receptor (VDR) signaling pathway (AID 743222; calls by dose curve)
# In short: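 Cells carrying a VDR-driven beta-lactamase reporter are seeded at 2,000 per well and rested 4 h. Compounds in DMSO are added for 16 h at 37C, and FRET substrate fluorescence is measured after 2 h at room temperature.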
# [15] = target: Vitamin D3 receptor (Homo sapiens) (UniProt P11473); assay: qHTS assay to identify small molecule antagonists of the vitamin D receptor (VDR) signaling pathway (AID 743223; active = well fitted inhibition curve with a large enough effect in the signal ratio in the repeat runs, not every such curve was filed as active; the % refers to the signal ratio)
# In short: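 After VDR-bla cells are plated and left 4 h at 37C, DMSO-dissolved compounds and 3 nM (final) calcitriol agonist are added. Incubation continues 16 h at 37C; FRET beta-lactamase substrate then develops 2 h at room temperature.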
# [16] = qHTS assay for small molecule agonists of the antioxidant response element (ARE) signaling pathway (AID 743202; active = well fitted activation curve with a large enough effect in the signal ratio in the repeat runs, not every such curve was filed as active; the % refers to the signal ratio)
# In short: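 Following a 16 h, 37 C exposure of reporter HepG2 cells (ARE-driven beta-lactamase, 2,000 cells/well) to compounds, FRET substrate was applied for 2 h at room temperature and fluorescence intensity recorded.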
# [17] = target: Peroxisome proliferator-activated receptor delta (Homo sapiens) (UniProt Q03181); assay: qHTS assay to identify small molecule agonists of the peroxisome proliferator-activated receptor delta (PPARd) signaling pathway (AID 743212; calls by dose curve)
# In short: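 Beta-lactamase reporter read by fluorescence (LiveBLAzer B/G FRET, 2 h, room temperature). Test agents, in DMSO, incubated at 37 C with PPARd-bla HEK293H cells.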
# [18] = target: Bile acid receptor (Homo sapiens) (UniProt Q96RI1); assay: qHTS assay to identify small molecule agonists of the farnesoid-X-receptor (FXR) signaling pathway (AID 743220; active = well fitted activation curve with a large enough effect in the signal ratio in the repeat runs, not every such curve was filed as active; the % refers to the signal ratio)
# In short: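 FXR-UAS-bla HEK 293T cells carrying a UAS-driven beta-lactamase reporter were plated for 5 h at 37C/5% CO2, then exposed to DMSO-dissolved Tox21 10K compounds for 16 h at 37C. A LiveBLAzer B/G FRET substrate was loaded for 2 h at room temperature before fluorescence reading.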
# [19] = target: Peroxisome proliferator-activated receptor delta (Homo sapiens) (UniProt Q03181); assay: qHTS assay to identify small molecule antagonists of the peroxisome proliferator-activated receptor delta (PPARd) signaling pathway (AID 743215; active = well fitted inhibition curve with a large enough effect in the signal ratio in the repeat runs, not every such curve was filed as active; the % refers to the signal ratio;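 note: cells stimulated with agonist L165041 at 300 nM final during compound exposure; series mostly up to about 62 µM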)
# In short: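 Cells: HEK293H with a UAS-driven beta-lactamase reporter responsive to PPARd. Compounds were co-added with L165041 (300 nM, final) and incubated 17 h at 37 C before a 2 h room-temperature FRET substrate step and fluorescence reading.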
# [20] = target: Bile acid receptor (Homo sapiens) (UniProt Q96RI1); assay: qHTS assay to identify small molecule antagonists of the farnesoid-X-receptor (FXR) signaling pathway (AID 743217; active = well fitted inhibition curve with a large enough effect in the signal ratio in the repeat runs, not every such curve was filed as active; the % refers to the signal ratio)
# In short: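 Cells carrying a UAS-driven beta-lactamase reporter (GeneBLAzer FXR-UAS-bla HEK 293T) were plated and rested 5 h at 37 °C. Compounds in DMSO were added alongside chenodeoxycholic acid agonist at 50 uM final and left 16 h at 37 °C before FRET substrate readout.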
# Sequence of Peroxisome proliferator-activated receptor delta (Homo sapiens) (Q03181 whole entry, looked up): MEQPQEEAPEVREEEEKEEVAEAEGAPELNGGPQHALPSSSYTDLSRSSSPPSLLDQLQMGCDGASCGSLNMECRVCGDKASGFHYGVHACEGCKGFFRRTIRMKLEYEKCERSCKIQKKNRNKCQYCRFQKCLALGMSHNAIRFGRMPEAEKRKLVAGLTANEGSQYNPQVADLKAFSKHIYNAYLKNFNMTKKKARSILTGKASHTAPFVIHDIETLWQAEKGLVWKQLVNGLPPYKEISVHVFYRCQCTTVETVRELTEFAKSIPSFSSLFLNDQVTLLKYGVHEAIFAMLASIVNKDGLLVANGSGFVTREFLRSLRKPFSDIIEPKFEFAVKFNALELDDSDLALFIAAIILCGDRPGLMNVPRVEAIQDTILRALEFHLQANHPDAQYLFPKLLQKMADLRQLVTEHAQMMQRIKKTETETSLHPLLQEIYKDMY
# Sequence of Peroxisome proliferator-activated receptor gamma (Homo sapiens) (P37231 whole entry, looked up): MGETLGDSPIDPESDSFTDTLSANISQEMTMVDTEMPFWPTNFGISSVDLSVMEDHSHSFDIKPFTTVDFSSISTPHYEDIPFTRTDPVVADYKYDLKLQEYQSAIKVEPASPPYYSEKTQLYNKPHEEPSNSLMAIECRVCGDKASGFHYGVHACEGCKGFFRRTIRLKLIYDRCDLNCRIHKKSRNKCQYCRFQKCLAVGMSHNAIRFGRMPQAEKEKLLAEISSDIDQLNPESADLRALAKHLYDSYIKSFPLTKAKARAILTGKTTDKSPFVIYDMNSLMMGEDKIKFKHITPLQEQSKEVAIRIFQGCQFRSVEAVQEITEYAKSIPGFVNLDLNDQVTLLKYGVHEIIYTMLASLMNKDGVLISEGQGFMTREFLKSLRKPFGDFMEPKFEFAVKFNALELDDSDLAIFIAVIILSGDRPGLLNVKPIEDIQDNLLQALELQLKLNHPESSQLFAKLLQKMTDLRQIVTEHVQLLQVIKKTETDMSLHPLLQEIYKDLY
# Sequence of Bile acid receptor (Homo sapiens) (Q96RI1 whole entry, looked up): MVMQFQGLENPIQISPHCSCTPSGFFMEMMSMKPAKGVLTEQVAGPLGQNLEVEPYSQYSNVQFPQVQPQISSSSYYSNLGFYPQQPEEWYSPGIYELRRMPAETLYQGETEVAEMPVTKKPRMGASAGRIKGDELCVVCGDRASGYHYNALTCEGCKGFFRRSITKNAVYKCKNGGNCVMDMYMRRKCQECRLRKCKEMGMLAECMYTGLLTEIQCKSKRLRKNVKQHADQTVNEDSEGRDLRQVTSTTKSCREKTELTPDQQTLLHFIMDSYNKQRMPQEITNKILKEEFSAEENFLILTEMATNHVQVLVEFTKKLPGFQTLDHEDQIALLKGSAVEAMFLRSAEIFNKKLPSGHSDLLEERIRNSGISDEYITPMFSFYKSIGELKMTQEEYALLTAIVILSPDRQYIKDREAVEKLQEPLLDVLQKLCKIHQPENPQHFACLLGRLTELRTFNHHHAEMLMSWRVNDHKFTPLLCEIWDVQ
# Sequence of Vitamin D3 receptor (Homo sapiens) (P11473 whole entry, looked up): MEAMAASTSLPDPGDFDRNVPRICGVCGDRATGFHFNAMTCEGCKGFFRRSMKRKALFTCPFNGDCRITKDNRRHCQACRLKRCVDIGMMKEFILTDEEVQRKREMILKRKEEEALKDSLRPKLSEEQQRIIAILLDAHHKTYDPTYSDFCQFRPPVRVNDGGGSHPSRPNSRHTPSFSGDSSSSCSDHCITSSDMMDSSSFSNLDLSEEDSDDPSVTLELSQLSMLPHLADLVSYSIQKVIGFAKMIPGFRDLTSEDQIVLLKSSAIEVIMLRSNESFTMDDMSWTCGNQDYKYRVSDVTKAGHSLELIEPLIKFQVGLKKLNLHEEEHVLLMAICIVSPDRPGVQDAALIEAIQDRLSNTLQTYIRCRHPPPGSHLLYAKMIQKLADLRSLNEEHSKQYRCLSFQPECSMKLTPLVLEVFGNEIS
# Sequence of Aryl hydrocarbon receptor (Homo sapiens) (P35869 whole entry, looked up): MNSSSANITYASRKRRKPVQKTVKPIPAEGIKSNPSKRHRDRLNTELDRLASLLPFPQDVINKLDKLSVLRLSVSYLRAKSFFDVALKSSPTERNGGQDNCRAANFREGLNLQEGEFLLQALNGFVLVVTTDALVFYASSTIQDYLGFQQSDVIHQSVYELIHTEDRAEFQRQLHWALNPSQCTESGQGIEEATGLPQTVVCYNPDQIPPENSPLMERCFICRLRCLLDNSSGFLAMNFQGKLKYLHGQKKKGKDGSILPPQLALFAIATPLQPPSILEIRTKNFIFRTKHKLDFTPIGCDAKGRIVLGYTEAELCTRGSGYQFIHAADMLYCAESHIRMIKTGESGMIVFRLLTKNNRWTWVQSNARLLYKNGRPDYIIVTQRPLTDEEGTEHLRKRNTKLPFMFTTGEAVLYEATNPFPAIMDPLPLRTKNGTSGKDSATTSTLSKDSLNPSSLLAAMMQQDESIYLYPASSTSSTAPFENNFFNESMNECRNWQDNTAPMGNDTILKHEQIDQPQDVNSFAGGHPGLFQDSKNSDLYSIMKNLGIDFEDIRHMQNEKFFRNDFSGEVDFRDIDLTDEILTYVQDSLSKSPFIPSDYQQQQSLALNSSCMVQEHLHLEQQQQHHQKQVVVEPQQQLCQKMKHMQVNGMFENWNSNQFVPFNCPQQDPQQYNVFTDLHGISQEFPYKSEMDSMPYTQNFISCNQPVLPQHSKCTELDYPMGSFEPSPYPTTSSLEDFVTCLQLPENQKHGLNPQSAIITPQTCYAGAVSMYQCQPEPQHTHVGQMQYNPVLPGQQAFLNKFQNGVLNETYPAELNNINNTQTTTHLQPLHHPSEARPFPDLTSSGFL
Structure (SMILES),Potency [1],Potency [2],Potency [3],outcome [4],Potency [5],outcome [6],Potency [7],outcome [8],outcome [9],Potency [10],Potency [11],Potency [12],Potency [13],outcome [14],outcome [15],Potency [16],outcome [17],outcome [18],Potency [19],outcome [20]
Cc1ccc(=O)n(-c2ccccc2)c1,inactive,inactive,inactive,inactive,inactive,inactive,inactive,inactive,inactive,inactive,inactive,inactive,inactive,inactive,inactive,–,–,–,–,–
CO[C@]12C[C@@H](COC(=O)c3cncc(Br)c3)CN(C)[C@@H]1Cc1cn(C)c3cccc2c13,inactive,29.8 µM (active),inactive,inactive,–,inactive,inactive,inactive,inactive,inactive,inactive,inactive,inactive,inactive,–,inactive,–,–,–,–
COC(=O)NN,inactive,inactive,inactive,inactive,inactive,–,inactive,inactive,inactive,inactive,–,–,inactive,inactive,inactive,–,inactive,inactive,–,–
C=C[Si](OC(=C)C)(OC(=C)C)OC(=C)C,inactive,inactive,inactive,inactive,inactive,–,inactive,inactive,inactive,inactive,–,inactive,inactive,inactive,inactive,inactive,inactive,inactive,inactive,–
ClC(Cl)(Br)Br,inactive,inactive,inactive,inactive,–,inactive,inactive,inactive,inactive,inactive,–,inactive,–,inactive,inactive,inactive,inactive,–,inactive,–
C=C(C)C(=O)OCCCCCCCC(C)C,inactive,inactive,inactive,inactive,–,inactive,inactive,inactive,inactive,inactive,inactive,inactive,inactive,inactive,inactive,inactive,–,–,–,–
COC(=O)CC(C)=O,inactive,inactive,inactive,inactive,inactive,–,inactive,inactive,inactive,inactive,inactive,–,inactive,–,–,inactive,inactive,–,inactive,–
C[C@@H]1CCN(C(=O)[C@H](CCCN=C(N)N)NS(=O)(=O)c2cccc3c2NC[C@H](C)C3)[C@@H](C(=O)O)C1,inactive,inactive,inactive,inactive,inactive,–,inactive,inactive,inactive,inactive,inactive,inactive,inactive,–,–,inactive,inactive,–,inactive,–
COc1cc(C(=O)N2CCCCCCC2)cc(OC)c1OC,inactive,inactive,inactive,inactive,inactive,–,inactive,inactive,inactive,inactive,–,inactive,–,inactive,–,inactive,inactive,inactive,inactive,inactive
